In the library only some 12% were active in any assay of this set; here they are far more common.
BAZ2B block – qHTS Assay for Inhibitors of BAZ2B | AlphaScreen BAZ2B-H3K14Ac peptide displacement | Potency, µM (highest dose often 114 µM), inactives show at the top dose activity change, negative = inhibition, hits mostly inhibitors | hit rate 4.4% among 360,000; further: on the % scale 0 is the no-effect control and ±100 the full control effect; nearly all actives have a fitted effect of over 60% in size
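Compounds, titrated to a top concentration of 110 uM, were incubated 30 min at room temperature with preformed BAZ2B/acetyl-K14 H3 peptide complex (50 nM each). Proximity signal was measured by AlphaScreen after 20 min with beads.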
JMJD2A Tudor – qHTS Assay for Inhibitors of JMJD2A-Tudor Domain; Potency, µM (highest dose often 114 µM), inactives show at the highest dose activity change, negative = inhibition, usual class: inhibitors; AID 504339, 2011; AlphaScreen JMJD2A-Tudor / H3K4me3 peptide binding; hit rate 4.4% among 390,000; Lysine-specific demethylase 4A (Homo sapiens), O75164; further: on the % scale 0 is the no-effect control and ±100 the full control effect; nearly all actives have a fitted effect of over 50% in size
Sfp PPTase inh – qHTS Assay for Inhibitors of Bacillus subtilis Sfp phosphopantetheinyl transferase (PPTase). Biochemical Sfp PPTase activity, qHTS. hit rate 3.5% among 310,000. 4'-phosphopantetheinyl transferase ffp (Bacillus subtilis), Q9F4F7. AID 1490, 2009. Potency, µM, without a hit: largest response in the series, negative = inhibition, actives largely listed as inhibitors;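 further: the enzyme is Sfp with the accession as filed and its product quenches rhodamine fluorescence; 0% = enzyme reaction without inhibitor and -100% = no enzyme wells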
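After 15 min at room temperature with compound, 15 nM Sfp received 5 uM rhodamine-CoA plus 12.5 uM BHQ-2-ybbR (50 mM Hepes pH 7.6, 10 mM MgCl2). Rate came from the fluorescence difference over 30 min, ex 525/em 598 nm.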
HP1b binding inh – HTS for Inhibitors of HP1-beta Chromodomain Interactions with Methylated Histone Tails; Potency, µM (titrated, usually from 114 µM), inactives show at the highest dose activity change, negative = inhibition, usual class: inhibitors; AlphaScreen HP1-beta / biotin-H3K9me3 peptide binding; hit rate 0.56% among 390,000; Chromobox protein homolog 1 (Homo sapiens), P83916; further: nearly all actives have a fitted effect of over 70% in size
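HP1-beta protein (50 nM final) preincubated 30 min at room temperature with biotinylated H3(1-18)K9me3 peptide (50 nM) in PBS pH 7.4, 0.01% Tween-20, then compound added for 30 min. AlphaScreen streptavidin donor/nickel chelate acceptor beads (10 ug/mL final), 30 min dark, luminescence read.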
PLK1 PBD inh – qHTS for Inhibitors of PLK1-PDB (polo-like kinase 1 - polo-box domain): Primary Screen; Serine/threonine-protein kinase PLK1 (Homo sapiens), P53350; Plk1 PBD binding of FITC phosphopeptide, fluorescence polarization; Potency, µM, inactives show max response, negative = inhibition, actives largely listed as inhibitors; hit rate 2.8% among 360,000; further: series mostly up to about 57 µM; on the % scale 0 is the no-effect control and ±100 the full control effect; nearly all actives have a fitted effect of over 65% in size
G9a block – qHTS Assay for Inhibitors of Histone Lysine Methyltransferase G9a; Histone-lysine N-methyltransferase EHMT2 (Homo sapiens), Q96KQ7; G9a H3K9 monomethylation, AlphaScreen, 2 h; Potency, µM (highest dose often 102 µM), without a hit: at the highest dose activity, negative = inhibition, usual class: inhibitors; hit rate 8.8% among 350,000; AID 504332, 2011; further: on the % scale 0 is the no-effect control and ±100 the full control effect; nearly all actives have a fitted effect of over 75% in size
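Compounds were preincubated with 20 nM G9a for 15 min, after which biotinylated H3K9 peptide (500 nM) and SAM (20 uM) started a 2 h room-temperature reaction. Monomethylated product was quantified by antibody-based AlphaScreen chemiluminescence.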
An asterisk follows results filed as active; ? = inconclusive; . = no result given; [ ] = remark or other dose. The call rests on the fitted dose curve; in most records, active means well fitted curve in the direction sought with a large enough effect; inconclusive means small, poorly fitted or top-dose-only effect, or another doubt; inactive means no such curve, though single readings can be large; an effect the other way counts as inactive or inconclusive. Potency means the concentration at half of the fitted maximal effect.

SMILES | BAZ2B block | JMJD2A Tudor | Sfp PPTase inh | HP1b binding inh | PLK1 PBD inh | G9a block
C/C(=C/c1ccccc1)C(=O)N1CCC(C)CC1 | -3% | 0% | 4% | 40% | 2% | 24%
COCCCNC(=O)c1ccc2sc([C@@H]3O[C@H](CO)[C@H](O)[C@H](O)[C@H]3O)nc2c1 | . | . | . | . | -11% | .
Fc1ccc(CSc2nncn3c2cc2occc23)c(Cl)c1 | ? | -30% | . | -3% | . | ?
CN(C)c1ccc(/C=N/n2c(C3CCCCC3)n[nH]c2=S)cc1 | ? | 40µM* | -20% | ? | -26% | 10µM*
O=[N+]([O-])c1ccc(/C=C/c2ccc3cccc([N+](=O)[O-])c3n2)cc1 | ? | -19% | -19% | -6% | 0% | ?
CC(=O)N1CCN(C(=S)c2ccc(N(C)C)cc2)CC1 | -22% | -20% | 35µM* | ? | 21µM* | 7.1µM*
COc1cccc(C2C3=C(N=c4s/c(=C\c5ccc(OCC(=O)O)cc5)c(=O)n42)c2ccccc2CC3)c1 (stereo unspecified) | 50µM* | 45µM* | 56µM* | -11% | ? | 20µM*
CC(=O)NC(C)(CC(=O)c1ccccc1)c1ccccc1 (stereo unspecified) | . | -4% | . | 70% | 0% | .
COc1ccc(C(=O)N2CCC3(CCN(Cc4ccccc4OC)CC3)CC2)cc1 | . | . | 27% | . | . | -2%[12.7 µM]
CCOc1ccc(S(=O)(=O)N2CCCC(C(=O)NC3CC3)C2)cc1Cl (stereo unspecified) | 6% | -9% | . | 13% | -8% | -38%
S=C(NCCCc1cnc[nH]1)NCCCN(Cc1ccc(Cl)cc1)c1ncc(Br)cn1 | . | 50µM* | . | ? | . | .
Oc1c(C(c2cccs2)N2CCN(c3ccccc3)CC2)ccc2cccnc12 (stereo unspecified) | 40µM* | . | 40µM* | . | . | 1.3µM*
CC(=O)C1=C(O)C(=O)OC1c1ccc(Cl)cc1 (stereo unspecified) | -12% | 14µM* | -9% | 13% | -21% | 50µM*
O=C1CCc2cc(S(=O)(=O)Nc3ccc(Cl)c(Cl)c3)ccc2N1 | . | -13% | . | . | . | .
CCC(=O)N1c2ccc(S(=O)(=O)CCC(=O)NC3CCCC3)cc2CC1C (stereo unspecified) | -10% | 0% | 3% | 23% | -12% | -12%[0.501 µM]
Cc1ccc(C)n1-c1ccc(C(=O)N/N=C/c2ccncc2)cc1 | . | 79µM* | 10% | ? | ? | -21%
CN(C)CCCNc1nc2sc3c(c2c(=O)n1CCc1ccccc1)CCCCC3 | ? | ? | -21% | ? | -7% | 45µM*
CCN(CCNC(=O)C1CCN(Cc2nc(-c3ccc(Cl)cc3)oc2C)CC1)c1ccccc1 | 14µM* | 50µM* | ? | ? | -1% | ?
O=C(Nc1nnc(-c2ccccn2)o1)c1cccc(Cl)c1 | . | -28% | 6% | 27% | -7% | -6%
CCOC(=O)c1cccc(NC(=O)Cn2ncc3c4ccccc4n(Cc4ccccc4)c3c2=O)c1 | 2% | ? | . | 11% | . | -1%[59 µM]
COc1ccc(C(CC(=O)O)c2ccc3c(c2)OCO3)cc1 (stereo unspecified) | 1% | -8% | 13% | 8% | -3% | -12%[2.33 µM]
CCc1nc2nc(C)c(NS(=O)(=O)c3ccc(F)c(C)c3)c(=O)n2[nH]1 | 3% | -11% | . | 37% | . | -33%[59 µM]
COc1ccc(-c2csc(NC3CCCCC3)n2)c(OC)c1 | -35% | ? | -27% | ? | ? | 45µM*
CC(C)c1ccc(CNC(=O)C(=O)Nc2nccs2)cc1 | -5% | ? | -1% | 11% | -6% | 7.1µM*
COc1ccc(C2/C=C\CN(S(=O)(=O)CC34CCC(CC3=O)C4(C)C)CC(=O)N2Cc2ccc(F)cc2)cc1 (stereo unspecified) | . | -17% | 11% | 43% | . | .
SMILES | BAZ2B block | JMJD2A Tudor | Sfp PPTase inh | HP1b binding inh | PLK1 PBD inh | G9a block
Cc1nc(SCC(=O)NCc2ccc3c(c2)OCO3)nc(C)c1C | . | -12% | . | -4% | -11% | .
COc1ccc(S(=O)(=O)Nc2nnc(Cc3ccc(OC)c(OC)c3)s2)cc1 | 0% | -21% | 50µM* | -3% | 27µM* | -49%
C=CCn1c(-c2ccc(Cl)cc2)cnc1SC(C)C(N)=O (stereo unspecified) | ? | -33% | -4% | 20% | -13% | 10µM*
COc1cc(NC(=O)CSc2nc(-c3ccco3)cc(C(F)(F)F)n2)cc(OC)c1OC | 2% | 5% | . | 44% | . | 2%[59 µM]
CC(Sc1nc2ccccc2s1)C(=O)c1c(N)n(C)c(=O)n(C)c1=O (stereo unspecified) | -16% | -5% | 10% | 41% | -2% | ?
Cc1cccc(NC(=O)CN2C(=O)S/C(=C\c3ccc(-c4cccc(C(=O)O)c4C)o3)C2=O)c1 | ? | 79µM* | -17% | ? | ? | 13µM*
CN(C)CCN(C(=O)C1CCN(S(=O)(=O)c2cccs2)CC1)c1nc2ccc(F)cc2s1 | ? | ? | . | -17% | 3% | 28µM*
CC1=N/C(=C\c2ccccc2Cl)C(=O)O1 | . | -5% | . | 18% | 3% | .
O=C(CNCc1ccc(Cl)cc1)Nc1ccc(C(=O)N2CCCCC2)cc1 | 56µM* | 1.1µM* | ? | 45µM* | 6% | 7.1µM*
COc1ccc(CNC(=O)c2c(C)oc3c2C(=O)c2ccccc2C3=O)cc1 | 7.9µM* | ? | 10% | 8% | -8% | 11µM*
COc1ccccc1CNCC(=O)Nc1ccc(C#N)cc1 | 50µM* | ? | -19% | -21% | -2% | 5.6µM*
S=C(NCCCc1cnc[nH]1)NCCCN(Cc1ccc(Cl)cc1)c1ccc(Br)cc1 | . | 4.5µM* | . | 32µM* | . | .
CCCCC/C=C\C\C=C/C=C/C=C/[C@@H](SCC(N)C(=O)NCC(=O)O)[C@@H](O)CCCC(=O)O (stereo partly specified) | . | . | -16% | . | . | .
COc1ccc(CNC(=O)CCn2c(=O)c3cccn3c3ccc(F)cc32)cc1 | -16% | ? | 10% | 25% | 27µM* | 21%
C#CCOCCOCCOCCNc1nc(N2CCN(C(=O)CCCCCCCCCCNC(=O)Cn3cc(CCCCCN)nn3)CC2)nc(N2CCN(C(=O)CCCCCCCCCCNC(=O)[C@@H](CCSC)n3cc(CCO)nn3)CC2)n1 | ? | 79µM* | . | ? | -9% | 10%[2.33 µM]

Compound activity: PubChem, National Center for Advancing Translational Sciences (NCATS)
